Results from PubChem BioAssay (Tox21).
“And” between values parts separate entries of the source, which are not always exact repeats. Equal values may be shown once. Records with an inconclusive call do not appear. Some compounds were tested as several samples or in several runs, with calls that do not always agree. The source made the active and inactive calls. Calls follow the shape of the dose curve; as a rule, active = well fitted cell-killing curve with a large enough effect in the repeat runs; inconclusive = weak or mixed curves, or effect the other way; inactive = flat fitted curve, though single readings scatter.

Test: qHTS RealTime-Glo MT Cell Viability Assay in HEK293 cells - 24 hour (AID 1224886); also: nearly all actives have a fitted effect of over 50% in size; as to activity change, negative = cytotoxicity: top concentration of the series differs between compounds
Conditions: RealTime-Glo luminescence; series mostly up to 76.8 µM; activity change, negative = cytotoxicity: at the top concentration
Source text: National Center for Advancing Translational Sciences [NCATS]
NIH Chemical Genomics Center [NCGC]
U.S. Environmental Protection Agency [EPA]
National Institutes of Environmental Health Sciences [NIEHS]
National Toxicology Program [NTP]
U.S. Food and Drug Administration [FDA]
Measure of cell viability is critical in the cell-base assay. Analysis of cell viability is necessary for the characterization of cell responses to cytotoxic drugs and environmental stress. A RealTime-Glo MT Cell Viability Assay to monitor cell viability in real time of continues cell culture during 40 hours of compound treatment was used to screen Tox21 10K library compounds in Hek293 cells. The RealTime-Glo MT Cell Viability Assay is a nonlytic, homogeneous, bioluminescent method to measure cell viability in real time using a simple, plate-based method. The assay involves adding NanoLuc luciferase and a cell-permeant prosubstrate to cells in culture. Viable cells reduce the proprietary prosubstrate to generate a substrate for NanoLuc luciferase. This substrate diffuses from cells into the surrounding culture medium, where it is rapidly used by the NanoLuc Enzyme to produce a luminescent signal. The signal correlates with the number of viable cells, making the assay well suited for cytotoxicity studies.
Tox21 Assay Protocol Summary:
The mixture of Hek293 cell suspension and reagents were dispensed at 600cells/6 ul/well in 1536-well tissue culture treated black solid bottom plates using a Multidrop dispenser. After the assay plates were incubated at a 37 C/5% CO2 incubator for 5 hours, 23 nL of compounds dissolved in DMSO, positive and negative controls was transferred to the assay plate by a pintool work station. The plates were incubated at 37 C for 40 hours. The luminescence intensity were measured at 0h, 8h, 16h, 24h, 32h and 40h time points using ViewLux plate reader during compound treatment.
% is scaled to controls: 0 for no effect and ±100 for the full control effect; potency is read from the fitted curve at half-maximal effect.

| Structure (SMILES) | Potency | activity change, negative = cytotoxicity |
| --- | --- | --- |
| O=C1C2(Cl)C3(Cl)C4(Cl)C(Cl)(Cl)C5(Cl)C3(Cl)C1(Cl)C5(Cl)C24Cl (stereo not given) | 17.1 µM (active) and 41.8 µM (active) |  |
| C#CCO |  | 4.88% (inactive) |
| N#Cc1ccc(N(CC(N)=O)CC(F)(F)F)cc1C(F)(F)F |  | 2.94% (inactive) |
| C[C@]12C/C(=C/O)C(=O)C[C@@H]1CC[C@@H]1[C@@H]2CC[C@@]2(C)[C@H]1CC[C@]2(C)O | 49.4 µM (active) and inactive |  |
| CN |  | 18.3% (inactive) |
| Clc1ccc(C(c2ccc(Cl)cc2)C(Cl)Cl)cc1 | 44.4 µM (active) and 43.6 µM (active) |  |
| Cc1cc(C2CC2)nc(Nc2ccccc2)n1 | 24.5 µM (active) |  |
| CCCCON=O |  | 5.77% (inactive) |
| COP(=S)(OC)Oc1nc(Cl)c(Cl)cc1Cl |  | -5.7% (inactive) |
| COCCC#N |  | 8.61% (inactive) |
| CCOP(=S)(OCC)Oc1cc(C)nc(N(CC)CC)n1 |  | 3.03% (inactive) |
| O=c1c2ccccc2c(=O)c2c1cc(Cl)c1[nH]c3c([nH]c12)c(Cl)cc1c(=O)c2ccccc2c(=O)c13 |  | 23.2% (inactive) |
| CCC(C)Nc1c([N+](=O)[O-])cc(C(C)(C)C)cc1[N+](=O)[O-] (stereo not given) |  | -25.5% (inactive) |
| COC(=O)c1ccccc1S(=O)(=O)NC(=O)Nc1nc(C)nc(OC)n1 |  | 1.49% (inactive) |
| CNC(=O)Oc1cc(C)cc(C(C)C)c1 |  | -3.64% (inactive) |
| CC(=O)[O-].CC(=O)[O-].CC(=O)[O-].[Sb+3] |  | 5.82% [at 2.72 µM] (inactive) |
| COc1ccc2[nH]cc(CCN(C(C)C)C(C)C)c2c1 |  | -15.8% (inactive) |
| Cc1ccc2cc3c(ccc4ccccc43)c3c2c1CC3 |  | 1.27% [at 35.3 µM] (inactive) |
| Nc1nc(N)c(N)c(N)n1 |  | 3.88% (inactive) |
| C[C@H]1[C@H](c2ccc(Cl)cc2)SC(=O)N1C(=O)NC1CCCCC1 | 43.6 µM (active) |  |

| Structure (SMILES) | Potency | activity change, negative = cytotoxicity |
| --- | --- | --- |
| CC(=O)[O][Pb]([c]1ccccc1)([c]1ccccc1)[c]1ccccc1 | 0.436 µM (active) |  |
| Cc1cc2c3c(c1)C(c1ccccc1)=N[C@@H](NC(=O)c1ccncc1)C(=O)N3CC2 |  | -2.06% (inactive) |
| O=[N+]([O-])c1ccccc1-c1ccccc1 |  | 3.3% (inactive) |
| CC(O)C(=O)[O][Hg][c]1ccccc1 (stereo not given) | 0.977 µM (active) |  |
| COc1ccc2c3c1O[C@H]1[C@H](O)CC[C@H]4[C@@H](C2)N(C)CC[C@@]341 |  | 0.482% (inactive) |
| Cc1cccc(Cc2cnc[nH]2)c1C |  | 3.2% [at 35.3 µM] (inactive) |
| CC(C)N(C(=O)SC/C(Cl)=C/Cl)C(C)C |  | -24.3% (inactive) |
| CNC(=O)O/N=C(\C)C(C)S(C)(=O)=O (stereo not given) |  | -0.172% [at 725 µM] (inactive) |
| O=C(NC(=O)c1c(F)cccc1F)Nc1ccc(Oc2ccc(C(F)(F)F)cc2Cl)cc1F | 24.5 µM (active) |  |
| CC(=O)C(Cl)C(=O)N(C)C (stereo not given) |  | 4.18% (inactive) |
| Oc1ccc(Cl)c(Cl)c1 |  | -18.2% (inactive) |
| CCC(OC(C)=O)C(CC(C)NC)(c1ccccc1)c1ccccc1 (stereo not given) | 55.4 µM (active) |  |
| [Cl-].[Cl-].[Sn+2] |  | 19.8% (inactive) |
| Oc1ccc([C@H]2CNCc3c2ccc(O)c3O)cc1O |  | -20.6% [at 35.3 µM] (inactive) |
| CCOP(=O)(OCC)Oc1cc(C)nc(C(C)C)n1 |  | 4.25% (inactive) |
| CCOC(=O)Cc1ccccc1 |  | 15.7% (inactive) |
| CC1CCCC1 |  | -20.1% (inactive) |
| S=C=NCCc1ccccc1 | 49.1 µM (active) |  |
| CC1=C2C[C@H]3[C@@H](CC=C4C[C@@H](O)CC[C@@]43C)[C@@H]2CC[C@]12O[C@@H]1C[C@H](C)CN[C@H]1[C@H]2C | 16.9 µM (active) |  |
| CSC1=N[C@@](C)(c2ccccc2)C(=O)N1Nc1ccccc1 |  | 1.55% (inactive) |
